Experimental data reported in the supplement of paper PMC8728848.
This excerpt belongs to a sample that is enriched for the strongest signals.

Experiments:
Assay in all cases: glycan array binding signal (z-score within array); higher = stronger binding
Details in all cases: glycan notation: IUPAC condensed, linker removed
[1] = target: Fuc(a1-2)Gal(b1-4)GlcNAc(b1-6)GalNAc
How it was run: (§1)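 Glycan array data were curated from 3228 arrays in the Consortium for Functional Glycomics database and kept only where the protein sequence was available. Glycan names were converted to IUPAC-condensed notation, and columns mapping to the same glycan were averaged. The binding signal is a within-array Z-score, averaged across arrays of the same protein sequence at different concentrations or buffers and across linkers. Negative Z-scores can be read as non-binding.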

[2] = target: Fuc(a1-2)[Gal(a1-3)]Gal(b1-3)GalNAc
How it was run: as §1

[3] = target: Fuc(a1-2)[Gal(a1-3)]Gal(b1-3)GlcNAc
How it was run: as §1

[4] = target: Fuc(a1-2)[Gal(a1-3)]Gal(b1-3)GlcNAc(b1-2)Man(a1-3)[Fuc(a1-2)[Gal(a1-3)]Gal(b1-3)GlcNAc(b1-2)Man(a1-6)]Man(b1-4)GlcNAc(b1-4)[Fuc(a1-6)]GlcNAc
How it was run: as §1

[5] = target: Fuc(a1-2)[Gal(a1-3)]Gal(b1-4)GlcNAc(b1-3)[Fuc(a1-2)[Gal(a1-3)]Gal(b1-4)GlcNAc(b1-6)]GalNAc
How it was run: as §1

[6] = target: Fuc(a1-2)[GalNAc(a1-3)]Gal(b1-4)GlcNAc(b1-3)[Fuc(a1-2)[GalNAc(a1-3)]Gal(b1-4)GlcNAc(b1-6)]GalNAc
How it was run: as §1

[7] = target: Fuc(a1-3)[Gal(b1-4)]GlcNAc(b1-3)Gal(b1-4)[Fuc(a1-3)]GlcNAc(b1-3)Gal(b1-4)[Fuc(a1-3)]GlcNAc
How it was run: as §1

[8] = target: Gal(a1-3)Gal(b1-3)[Fuc(a1-4)]GlcNAc(b1-2)Man(a1-3)[Gal(a1-3)Gal(b1-3)[Fuc(a1-4)]GlcNAc(b1-2)Man(a1-6)]Man(b1-4)GlcNAc(b1-4)GlcNAc
How it was run: as §1

[9] = target: Gal(b1-3)GalNAc(b1-3)Gal(a1-4)Gal(b1-4)Glc
How it was run: as §1

[10] = target: Gal(b1-3)GlcNAc(a1-3)Gal(b1-4)GlcNAc
How it was run: as §1

[11] = target: Gal(b1-3)GlcNAc(b1-2)Man(a1-3)[GlcNAc(b1-4)][Gal(b1-3)GlcNAc(b1-2)Man(a1-6)]Man(b1-4)GlcNAc(b1-4)GlcNAc
How it was run: as §1

[12] = target: Gal(b1-3)GlcNAc(b1-3)Gal(b1-4)Glc
How it was run: as §1

[13] = target: Gal(b1-3)[Fuc(a1-4)]GlcNAc(b1-2)Man
How it was run: as §1

[14] = target: Gal(b1-3)[Neu5Ac(a2-6)]GlcNAc(b1-4)Gal(b1-4)Glc
How it was run: as §1

Gal(b1-4)GlcNAc = target: Gal(b1-4)GlcNAc
How it was run: as §1

[15] = target: Gal(b1-4)GlcNAc(b1-2)Man(a1-6)[GlcNAc(b1-2)Man(a1-3)]Man(b1-4)GlcNAc(b1-4)GlcNAc
How it was run: as §1

[16] = target: Gal(b1-4)GlcNAc(b1-2)[Gal(b1-4)GlcNAc(b1-4)]Man(a1-3)[GlcNAc(b1-4)][Gal(b1-4)GlcNAc(b1-2)Man(a1-6)]Man(b1-4)GlcNAc(b1-4)GlcNAc
How it was run: as §1

[17] = target: Gal(b1-4)GlcNAc(b1-3)Gal(b1-4)GlcNAc(b1-3)Gal(b1-4)GlcNAc(b1-2)Man(a1-3)[Gal(b1-4)GlcNAc(b1-3)Gal(b1-4)GlcNAc(b1-3)Gal(b1-4)GlcNAc(b1-2)Man(a1-6)]Man(b1-4)GlcNAc(b1-4)[Fuc(a1-6)]GlcNAc
How it was run: as §1

[18] = target: Gal(b1-4)GlcNAc(b1-3)Gal(b1-4)GlcNAc(b1-3)Gal(b1-4)GlcNAc(b1-3)Gal(b1-4)GlcNAc(b1-2)Man(a1-3)[Gal(b1-4)GlcNAc(b1-3)Gal(b1-4)GlcNAc(b1-3)Gal(b1-4)GlcNAc(b1-3)Gal(b1-4)GlcNAc(b1-2)Man(a1-6)]Man(b1-4)GlcNAc(b1-4)[Fuc(a1-6)]GlcNAc
How it was run: as §1

[19] = target: Gal(b1-4)GlcNAc(b1-3)Gal(b1-4)GlcNAc(b1-3)Gal(b1-4)GlcNAc(b1-3)Gal(b1-4)GlcNAc(b1-2)[Gal(b1-4)GlcNAc(b1-3)Gal(b1-4)GlcNAc(b1-3)Gal(b1-4)GlcNAc(b1-3)Gal(b1-4)GlcNAc(b1-6)]Man(a1-6)[Gal(b1-4)GlcNAc(b1-3)Gal(b1-4)GlcNAc(b1-3)Gal(b1-4)GlcNAc(b1-3)Gal(b1-4)GlcNAc(b1-2)Man(a1-3)]Man(b1-4)GlcNAc(b1-4)[Fuc(a1-6)]GlcNAc
How it was run: as §1

[20] = target: Gal(b1-4)GlcNAc(b1-3)Gal(b1-4)GlcNAc(b1-3)Gal(b1-4)GlcNAc(b1-3)Gal(b1-4)GlcNAc(b1-3)Gal(b1-4)GlcNAc(b1-2)Man(a1-3)[Gal(b1-4)GlcNAc(b1-3)Gal(b1-4)GlcNAc(b1-3)Gal(b1-4)GlcNAc(b1-3)Gal(b1-4)GlcNAc(b1-3)Gal(b1-4)GlcNAc(b1-2)Man(a1-6)]Man(b1-4)GlcNAc(b1-4)[Fuc(a1-6)]GlcNAc
How it was run: as §1

Gal(b1-6)Gal = target: Gal(b1-6)Gal
How it was run: as §1

Gal3S(b1-3)GalNAc = target: Gal3S(b1-3)GalNAc
How it was run: as §1

[21] = target: Gal3S(b1-4)[Fuc(a1-3)]Glc6S
How it was run: as §1

Gal6S(b1-4)Glc = target: Gal6S(b1-4)Glc
How it was run: as §1

Gal6S(b1-4)GlcNAc6S = target: Gal6S(b1-4)GlcNAc6S
How it was run: as §1

GalNAc(b1-4)GlcNAc6S = target: GalNAc(b1-4)GlcNAc6S
How it was run: as §1

Glc(a1-6)Glc(a1-6)Glc = target: Glc(a1-6)Glc(a1-6)Glc
How it was run: as §1

GlcA(b1-3)Gal = target: GlcA(b1-3)Gal
How it was run: as §1

[22] = target: GlcNAc(a1-4)Gal(b1-4)GalNAc
How it was run: as §1

[23] = target: GlcNAc(b1-2)Man(a1-3)[GlcNAc(b1-4)][GlcNAc(b1-2)Man(a1-6)]Man(b1-4)GlcNAc(b1-4)[Fuc(a1-6)]GlcNAc
How it was run: as §1

[24] = target: GlcNAc(b1-2)[GlcNAc(b1-4)]Man(a1-3)[GlcNAc(b1-4)][GlcNAc(b1-2)Man(a1-6)]Man(b1-4)GlcNAc(b1-4)GlcNAc
How it was run: as §1

[25] = target: GlcNAc(b1-2)[GlcNAc(b1-6)]Man(a1-6)[GlcNAc(b1-2)Man(a1-3)]Man(b1-4)GlcNAc(b1-4)[Fuc(a1-6)]GlcNAc
How it was run: as §1

[26] = target: GlcNAc(b1-3)Gal(b1-4)GlcNAc(b1-2)[GlcNAc(b1-3)Gal(b1-4)GlcNAc(b1-6)]Man(a1-6)[GlcNAc(b1-3)Gal(b1-4)GlcNAc(b1-2)Man(a1-3)]Man(b1-4)GlcNAc(b1-4)GlcNAc
How it was run: as §1

[27] = target: GlcNAc(b1-3)Gal(b1-4)GlcNAc(b1-3)Gal(b1-4)GlcNAc(b1-2)Man(a1-3)[GlcNAc(b1-3)Gal(b1-4)GlcNAc(b1-3)Gal(b1-4)GlcNAc(b1-2)Man(a1-6)]Man(b1-4)GlcNAc(b1-4)GlcNAc
How it was run: as §1

[28] = target: GlcNAc(b1-3)Gal(b1-4)GlcNAc(b1-3)[GlcNAc(b1-3)Gal(b1-4)GlcNAc(b1-3)]GalNAc
How it was run: as §1

Kdn(a2-6)Gal(b1-4)GlcNAc = target: Kdn(a2-6)Gal(b1-4)GlcNAc
How it was run: as §1

[29] = target: Neu5Ac(a2-3)Gal(b1-3)GlcNAc(b1-6)GalNAc
How it was run: as §1

[30] = target: Neu5Ac(a2-3)Gal(b1-3)GlcNAc6S
How it was run: as §1

[31] = target: Neu5Ac(a2-3)Gal(b1-3)[Neu5Ac(a2-6)]GlcNAc(b1-3)[Fuc(a1-3)[Gal(b1-4)]GlcNAc(b1-6)]Gal(b1-4)Glc
How it was run: as §1

Neu5Ac(a2-3)Gal(b1-4)Glc = target: Neu5Ac(a2-3)Gal(b1-4)Glc
How it was run: as §1

[32] = target: Neu5Ac(a2-3)Gal(b1-4)GlcNAc(b1-3)Gal(b1-3)GlcNAc
How it was run: as §1

[33] = target: Neu5Ac(a2-3)Gal(b1-4)GlcNAc(b1-6)[Gal(b1-3)]GalNAc
How it was run: as §1

Neu5Ac(a2-3)GalNAc = target: Neu5Ac(a2-3)GalNAc
How it was run: as §1

[34] = target: Neu5Ac(a2-6)Gal(b1-4)GlcNAc(b1-2)Man(a1-3)Man(b1-4)GlcNAc(b1-4)GlcNAc
How it was run: as §1

[35] = target: Neu5Ac(a2-8)Neu5Ac(a2-3)Gal(b1-3)GalNAc(b1-4)[Neu5Ac(a2-8)Neu5Ac(a2-3)]Gal(b1-4)Glc
How it was run: as §1

[36] = target: Neu5Ac(a2-8)Neu5Ac(a2-8)Neu5Ac
How it was run: as §1

[37] = target: Neu5Gc(a2-3)Gal(b1-4)GlcNAc
How it was run: as §1

B1: Sebin1 (Coprinopsis cinerea), A8PEE3 (protein)
chain: MTSPFYAHIHNVQDDNTWRFTLIFANRATADEWWRAISEAPANTSIAKSITRVTPQYYTHDVNIWNIWNFFADGNIKSISERFRGRLFIVLENDRGGRGITVIPPVPIVDHVSGNWFYIRSKTAPHLFWYYDERRSSIYASKEKRTRFKISIRNPSSQTPKNAIMINTDDVTIHIKENLYVGVDNNLGHIIPTRAYRTFKFGELESGAIAGFDVVENIEERCSSTFDGASLSISGPDSSSPGEPWELV
- glycan array binding signal (z-score) [1]: 4.71
- glycan array binding signal (z-score) [2]: -0.147
- glycan array binding signal (z-score) [3]: -0.29
- glycan array binding signal (z-score) [4]: 2.8
- glycan array binding signal (z-score) [5]: 3.52
- glycan array binding signal (z-score) [6]: 1.28
- glycan array binding signal (z-score) [7]: -0.039
- glycan array binding signal (z-score) [8]: 2.45
- glycan array binding signal (z-score) [9]: 0.187
- glycan array binding signal (z-score) [10]: -0.485
- glycan array binding signal (z-score) [11]: 2.39
- glycan array binding signal (z-score) [12]: -0.671
- glycan array binding signal (z-score) [13]: 0.391
- glycan array binding signal (z-score) [14]: 0.647
- glycan array binding signal (z-score) (Gal(b1-4)GlcNAc): -0.703
- glycan array binding signal (z-score) [15]: -0.684
- glycan array binding signal (z-score) [16]: 0.136
- glycan array binding signal (z-score) [17]: 13.4
- glycan array binding signal (z-score) [18]: 6.4
- glycan array binding signal (z-score) [19]: 2.44
- glycan array binding signal (z-score) [20]: 2.62
- glycan array binding signal (z-score) (Gal(b1-6)Gal): 0.332
- glycan array binding signal (z-score) (Gal3S(b1-3)GalNAc): -0.501
- glycan array binding signal (z-score) [21]: 0.696
- glycan array binding signal (z-score) (Gal6S(b1-4)Glc): 0.006
- glycan array binding signal (z-score) (Gal6S(b1-4)GlcNAc6S): 0.222
- glycan array binding signal (z-score) (GalNAc(b1-4)GlcNAc6S): 0.053
- glycan array binding signal (z-score) (Glc(a1-6)Glc(a1-6)Glc): -0.354
- glycan array binding signal (z-score) (GlcA(b1-3)Gal): -0.505
- glycan array binding signal (z-score) [22]: -0.32
- glycan array binding signal (z-score) [23]: -0.296
- glycan array binding signal (z-score) [24]: 2.33
- glycan array binding signal (z-score) [25]: -0.058
- glycan array binding signal (z-score) [26]: -0.792
- glycan array binding signal (z-score) [27]: 0.145
- glycan array binding signal (z-score) [28]: -0.696
- glycan array binding signal (z-score) (Kdn(a2-6)Gal(b1-4)GlcNAc): -0.282
- glycan array binding signal (z-score) [29]: -0.335
- glycan array binding signal (z-score) [30]: -0.146
- glycan array binding signal (z-score) [31]: -0.727
- glycan array binding signal (z-score) (Neu5Ac(a2-3)Gal(b1-4)Glc): 3.86
- glycan array binding signal (z-score) [32]: -0.415
- glycan array binding signal (z-score) [33]: 2.49
- glycan array binding signal (z-score) (Neu5Ac(a2-3)GalNAc): -0.458
- glycan array binding signal (z-score) [34]: -0.4
- glycan array binding signal (z-score) [35]: -0.152
- glycan array binding signal (z-score) [36]: -0.546
- glycan array binding signal (z-score) [37]: -0.074
